The record followed here is article PMC7862700, “An all-to-all approach to the identification of sequence-specific readers for epigenetic DNA modifications on cytosine”.

Test in all cases: DAPPL (digital affinity profiling via proximity ligation, sequencing); 10 mM Tris-HCl pH 7.5, 50 mM NaCl, 1 mM DTT, 4% glycerol, room temperature, 30 min; GST-TFs on glutathione beads, 16-mer random dsDNA library, 0.1% formaldehyde crosslink after washing; high values mean tight binding
Test [1] concerns the target T1, FEV (Homo sapiens, UniProt Q99581 1-238).
T1 sequence: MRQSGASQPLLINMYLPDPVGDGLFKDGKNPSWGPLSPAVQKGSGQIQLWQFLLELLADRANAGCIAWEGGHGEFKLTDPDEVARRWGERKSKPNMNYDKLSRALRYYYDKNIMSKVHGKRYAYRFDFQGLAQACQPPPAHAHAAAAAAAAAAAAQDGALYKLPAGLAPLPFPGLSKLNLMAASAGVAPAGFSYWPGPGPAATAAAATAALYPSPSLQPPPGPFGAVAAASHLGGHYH
Particulars: protein: recombinant; tags: N-terminal GST; dsDNA, one strand shown. The method, boiled down: (§1)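 Binding signal is given per hexamer as its read frequency for a factor divided by its frequency in the tag-only sample. GST-fused human transcription factors were expressed in yeast, captured on glutathione beads, barcoded with DNA and pooled with that sample, then incubated with 200 nmole of a 16-mer random double-stranded DNA library in Tris/NaCl/DTT/glycerol buffer for 30 min at room temperature. The pools were then washed, crosslinked, proximity-ligated, amplified by PCR and sequenced on an Illumina NextSeq500.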

Test [2] addresses ETV5 (Homo sapiens, UniProt P41161 1-510). As to conditions: protein: recombinant; tags: N-terminal GST; dsDNA, one strand shown. The method, boiled down: as §1
The target of test [3] is HSF1 (Homo sapiens, UniProt Q00613 1-529). Particulars: protein: recombinant; tags: N-terminal GST; chain copies: 3; dsDNA, one strand shown. The method, boiled down:
as §1

Test [4] has as its target T2, SPIC (Homo sapiens, UniProt Q8N5J4 1-248).
T2 sequence: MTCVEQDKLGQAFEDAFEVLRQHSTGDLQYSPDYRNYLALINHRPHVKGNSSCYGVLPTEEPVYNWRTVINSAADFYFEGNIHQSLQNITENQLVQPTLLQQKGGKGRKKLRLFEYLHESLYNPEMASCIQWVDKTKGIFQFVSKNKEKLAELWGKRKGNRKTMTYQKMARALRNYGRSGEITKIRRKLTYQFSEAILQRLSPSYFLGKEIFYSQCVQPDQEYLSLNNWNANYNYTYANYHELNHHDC
Particulars: protein: recombinant; tags: N-terminal GST; dsDNA, one strand shown. The method, boiled down:
as §1

In test [5] the target is ELF4 (Homo sapiens, UniProt Q99607 1-663). Particulars: protein: recombinant; tags: N-terminal GST; dsDNA, one strand shown. The method, boiled down:
as §1

Test [6] addresses T3, ELK4 (Homo sapiens, UniProt P28324-2 1-405).
T3 sequence: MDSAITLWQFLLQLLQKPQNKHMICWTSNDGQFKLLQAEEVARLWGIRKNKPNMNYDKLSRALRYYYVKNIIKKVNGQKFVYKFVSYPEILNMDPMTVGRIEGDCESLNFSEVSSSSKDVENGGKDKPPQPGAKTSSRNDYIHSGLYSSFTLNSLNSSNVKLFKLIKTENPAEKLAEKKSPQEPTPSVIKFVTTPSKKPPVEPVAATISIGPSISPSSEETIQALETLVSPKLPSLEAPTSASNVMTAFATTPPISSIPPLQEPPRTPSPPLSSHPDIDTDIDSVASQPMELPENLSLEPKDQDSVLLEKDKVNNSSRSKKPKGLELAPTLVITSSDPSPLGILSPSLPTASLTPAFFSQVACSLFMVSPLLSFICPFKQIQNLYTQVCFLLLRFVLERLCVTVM
As to conditions: protein: recombinant; tags: N-terminal GST; dsDNA, one strand shown. The method, boiled down: as §1

In test [7] the target is T4, ETV2 (Homo sapiens, UniProt O00321 1-342).
T4 sequence: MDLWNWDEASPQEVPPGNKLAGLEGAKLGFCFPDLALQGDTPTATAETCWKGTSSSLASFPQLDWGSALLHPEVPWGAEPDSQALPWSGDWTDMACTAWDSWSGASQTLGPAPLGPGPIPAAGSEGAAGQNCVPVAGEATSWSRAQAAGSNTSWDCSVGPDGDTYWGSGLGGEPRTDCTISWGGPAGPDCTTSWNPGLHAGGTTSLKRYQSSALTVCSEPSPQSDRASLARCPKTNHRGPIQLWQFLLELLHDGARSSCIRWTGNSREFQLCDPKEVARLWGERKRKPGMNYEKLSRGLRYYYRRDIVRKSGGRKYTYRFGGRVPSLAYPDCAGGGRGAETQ
As to conditions: protein: recombinant; tags: N-terminal GST; dsDNA, one strand shown. The method, boiled down: as §1

The target of test [8] is T5, ELF3 (Homo sapiens, UniProt P78545 1-371).
T5 sequence: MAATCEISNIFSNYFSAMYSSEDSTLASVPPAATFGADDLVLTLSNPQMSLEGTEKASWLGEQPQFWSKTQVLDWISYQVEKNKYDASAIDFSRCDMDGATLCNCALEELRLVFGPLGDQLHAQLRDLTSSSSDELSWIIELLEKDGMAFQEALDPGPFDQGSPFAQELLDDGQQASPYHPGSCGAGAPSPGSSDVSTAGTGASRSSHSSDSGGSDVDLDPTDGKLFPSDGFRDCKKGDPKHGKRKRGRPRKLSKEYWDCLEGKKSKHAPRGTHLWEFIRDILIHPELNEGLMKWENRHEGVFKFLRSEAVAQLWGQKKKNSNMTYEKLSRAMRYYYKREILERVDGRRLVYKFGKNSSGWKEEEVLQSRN
Particulars: protein: recombinant; tags: N-terminal GST; dsDNA, one strand shown. The method, boiled down: as §1

Test [9] has as its target CRX (Homo sapiens, UniProt O43186 1-299). As to conditions: protein: recombinant; tags: N-terminal GST; dsDNA, one strand shown. The method, boiled down: as §1
Test [10] deals with ETV1 (Homo sapiens, UniProt P50549 1-477). Particulars: protein: recombinant; tags: N-terminal GST; dsDNA, one strand shown. The method, boiled down: as §1
ETV1, sequence (P50549 whole entry): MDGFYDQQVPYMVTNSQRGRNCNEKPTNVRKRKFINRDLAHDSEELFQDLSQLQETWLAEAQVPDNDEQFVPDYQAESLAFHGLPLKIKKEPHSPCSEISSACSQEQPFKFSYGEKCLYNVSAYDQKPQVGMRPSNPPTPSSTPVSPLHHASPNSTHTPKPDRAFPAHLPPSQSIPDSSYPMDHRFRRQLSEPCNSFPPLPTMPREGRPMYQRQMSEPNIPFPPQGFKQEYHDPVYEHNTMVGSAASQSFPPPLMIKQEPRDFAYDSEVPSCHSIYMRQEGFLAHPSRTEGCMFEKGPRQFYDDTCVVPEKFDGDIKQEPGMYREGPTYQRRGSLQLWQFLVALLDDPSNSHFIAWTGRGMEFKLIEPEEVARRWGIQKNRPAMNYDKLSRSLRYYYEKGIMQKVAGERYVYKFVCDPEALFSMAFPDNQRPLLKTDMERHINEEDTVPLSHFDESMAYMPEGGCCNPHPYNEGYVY
Test [11] deals with T6, ERF (Homo sapiens, UniProt P50548 1-548).
T6 sequence: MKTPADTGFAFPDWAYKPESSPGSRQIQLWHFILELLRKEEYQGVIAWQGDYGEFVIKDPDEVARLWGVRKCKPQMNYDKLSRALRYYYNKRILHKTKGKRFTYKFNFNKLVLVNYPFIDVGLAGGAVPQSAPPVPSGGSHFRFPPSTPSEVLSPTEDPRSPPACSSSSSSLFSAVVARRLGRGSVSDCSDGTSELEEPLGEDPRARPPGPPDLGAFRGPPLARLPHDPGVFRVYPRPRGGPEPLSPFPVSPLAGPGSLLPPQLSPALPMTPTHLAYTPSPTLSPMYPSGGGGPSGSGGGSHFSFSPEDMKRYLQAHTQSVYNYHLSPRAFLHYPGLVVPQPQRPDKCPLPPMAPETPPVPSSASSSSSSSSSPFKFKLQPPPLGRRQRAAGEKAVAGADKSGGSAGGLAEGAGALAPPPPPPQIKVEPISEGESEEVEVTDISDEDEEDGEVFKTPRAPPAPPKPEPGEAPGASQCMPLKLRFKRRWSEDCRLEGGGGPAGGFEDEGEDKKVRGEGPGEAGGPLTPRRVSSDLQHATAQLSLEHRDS
Particulars: protein: recombinant; tags: N-terminal GST; dsDNA, one strand shown. The method, boiled down:
as §1

The target in test [12] is T7, ETV3L (Homo sapiens, UniProt Q6ZN32 1-361).
T7 sequence: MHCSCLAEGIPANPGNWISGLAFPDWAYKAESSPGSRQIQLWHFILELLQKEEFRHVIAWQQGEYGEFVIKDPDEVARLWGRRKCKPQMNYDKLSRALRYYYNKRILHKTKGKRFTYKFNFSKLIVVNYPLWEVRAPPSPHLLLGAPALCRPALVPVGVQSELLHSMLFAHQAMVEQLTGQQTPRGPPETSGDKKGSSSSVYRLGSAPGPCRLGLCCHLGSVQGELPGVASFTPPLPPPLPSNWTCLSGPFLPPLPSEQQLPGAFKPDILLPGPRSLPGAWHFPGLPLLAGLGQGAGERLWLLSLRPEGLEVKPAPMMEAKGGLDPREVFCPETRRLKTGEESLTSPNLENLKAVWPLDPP
Particulars: protein: recombinant; tags: N-terminal GST; dsDNA, one strand shown. The method, boiled down:
as §1

Test [13] has as its target T8, ETS2 (Homo sapiens, UniProt P15036 1-469).
T8 sequence: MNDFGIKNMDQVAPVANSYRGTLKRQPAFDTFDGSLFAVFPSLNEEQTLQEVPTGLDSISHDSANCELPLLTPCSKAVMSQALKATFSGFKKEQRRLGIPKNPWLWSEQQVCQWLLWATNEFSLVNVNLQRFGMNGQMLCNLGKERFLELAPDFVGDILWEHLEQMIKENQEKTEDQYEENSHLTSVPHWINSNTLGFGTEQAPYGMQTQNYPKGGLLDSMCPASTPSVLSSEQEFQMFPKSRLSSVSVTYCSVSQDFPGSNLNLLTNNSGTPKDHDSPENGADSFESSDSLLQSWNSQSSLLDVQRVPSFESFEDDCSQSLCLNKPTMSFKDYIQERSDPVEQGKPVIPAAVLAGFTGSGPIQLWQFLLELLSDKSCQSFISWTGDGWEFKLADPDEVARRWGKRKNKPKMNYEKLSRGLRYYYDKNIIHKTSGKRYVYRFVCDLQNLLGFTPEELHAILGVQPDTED
Particulars: protein: recombinant; tags: N-terminal GST; dsDNA, one strand shown. The method, boiled down:
as §1

Test [14] deals with T9, SPDEF (Homo sapiens, UniProt O95238 1-335).
T9 sequence: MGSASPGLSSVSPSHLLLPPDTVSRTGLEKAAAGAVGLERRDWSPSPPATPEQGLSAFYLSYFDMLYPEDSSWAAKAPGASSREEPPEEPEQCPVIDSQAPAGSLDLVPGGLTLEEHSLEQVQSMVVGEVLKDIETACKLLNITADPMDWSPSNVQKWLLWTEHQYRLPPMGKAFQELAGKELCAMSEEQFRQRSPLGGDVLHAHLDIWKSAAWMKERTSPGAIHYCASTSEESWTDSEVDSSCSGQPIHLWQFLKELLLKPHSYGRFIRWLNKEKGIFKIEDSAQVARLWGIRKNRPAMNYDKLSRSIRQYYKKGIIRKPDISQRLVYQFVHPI
Particulars: protein: recombinant; tags: N-terminal GST; dsDNA, one strand shown. The method, boiled down:
as §1

Test [15] has as its target T10, ETV7 (Homo sapiens, UniProt Q9Y603 1-341).
T10 sequence: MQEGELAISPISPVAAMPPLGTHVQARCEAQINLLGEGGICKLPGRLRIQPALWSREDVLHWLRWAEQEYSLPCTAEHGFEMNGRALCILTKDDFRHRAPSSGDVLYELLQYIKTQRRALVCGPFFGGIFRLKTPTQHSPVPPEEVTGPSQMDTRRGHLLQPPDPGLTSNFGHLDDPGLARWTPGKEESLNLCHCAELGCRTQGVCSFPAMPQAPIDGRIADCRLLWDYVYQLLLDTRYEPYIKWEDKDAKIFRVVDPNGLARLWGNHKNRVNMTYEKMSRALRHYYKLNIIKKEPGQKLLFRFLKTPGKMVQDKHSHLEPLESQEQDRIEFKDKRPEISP
Particulars: protein: recombinant; tags: N-terminal GST; dsDNA, one strand shown. The method, boiled down: as §1

In test [16] the target is T11, ELF5 (Homo sapiens, UniProt Q9UKW6-2 1-255).
T11 sequence: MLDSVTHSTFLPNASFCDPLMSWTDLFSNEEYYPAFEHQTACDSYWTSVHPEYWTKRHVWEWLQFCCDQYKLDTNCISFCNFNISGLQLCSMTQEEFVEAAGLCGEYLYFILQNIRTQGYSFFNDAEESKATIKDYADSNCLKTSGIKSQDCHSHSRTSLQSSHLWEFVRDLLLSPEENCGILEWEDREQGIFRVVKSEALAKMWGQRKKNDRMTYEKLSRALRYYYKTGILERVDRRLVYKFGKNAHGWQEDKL
Particulars: protein: recombinant; tags: N-terminal GST; dsDNA, one strand shown. The method, boiled down:
as §1

Test [17] has as its target T12, ETV3 (Homo sapiens, UniProt P41162-2 1-143).
T12 sequence: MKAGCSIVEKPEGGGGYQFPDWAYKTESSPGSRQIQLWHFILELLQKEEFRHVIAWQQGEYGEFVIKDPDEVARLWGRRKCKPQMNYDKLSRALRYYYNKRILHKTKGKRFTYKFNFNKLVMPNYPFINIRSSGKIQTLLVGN
As to conditions: protein: recombinant; tags: N-terminal GST; dsDNA, one strand shown. The method, boiled down:
as §1

Test [18] concerns the target ETV6 (Homo sapiens, UniProt P41212 1-452). Particulars: protein: recombinant; tags: N-terminal GST; dsDNA, one strand shown. The method, boiled down: as §1

ELF4, sequence (Q99607 whole entry): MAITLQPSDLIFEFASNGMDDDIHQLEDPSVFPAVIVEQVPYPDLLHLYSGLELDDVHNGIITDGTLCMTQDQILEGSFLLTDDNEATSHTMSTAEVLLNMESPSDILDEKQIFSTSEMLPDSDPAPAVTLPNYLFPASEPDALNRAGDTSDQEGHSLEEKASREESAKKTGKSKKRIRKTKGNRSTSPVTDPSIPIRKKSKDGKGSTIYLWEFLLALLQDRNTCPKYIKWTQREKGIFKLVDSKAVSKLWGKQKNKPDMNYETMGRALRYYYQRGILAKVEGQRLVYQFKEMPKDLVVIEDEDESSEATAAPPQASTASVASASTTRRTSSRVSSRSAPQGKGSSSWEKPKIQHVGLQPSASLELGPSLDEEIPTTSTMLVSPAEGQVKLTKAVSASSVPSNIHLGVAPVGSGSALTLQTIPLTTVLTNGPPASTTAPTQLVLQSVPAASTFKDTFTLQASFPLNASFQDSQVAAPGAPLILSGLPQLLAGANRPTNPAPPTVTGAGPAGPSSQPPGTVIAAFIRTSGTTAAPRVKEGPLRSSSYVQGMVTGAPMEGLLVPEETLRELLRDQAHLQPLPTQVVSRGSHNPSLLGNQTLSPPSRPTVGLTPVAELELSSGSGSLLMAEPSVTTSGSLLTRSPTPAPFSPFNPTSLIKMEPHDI
ETV5, sequence (P41161 whole entry): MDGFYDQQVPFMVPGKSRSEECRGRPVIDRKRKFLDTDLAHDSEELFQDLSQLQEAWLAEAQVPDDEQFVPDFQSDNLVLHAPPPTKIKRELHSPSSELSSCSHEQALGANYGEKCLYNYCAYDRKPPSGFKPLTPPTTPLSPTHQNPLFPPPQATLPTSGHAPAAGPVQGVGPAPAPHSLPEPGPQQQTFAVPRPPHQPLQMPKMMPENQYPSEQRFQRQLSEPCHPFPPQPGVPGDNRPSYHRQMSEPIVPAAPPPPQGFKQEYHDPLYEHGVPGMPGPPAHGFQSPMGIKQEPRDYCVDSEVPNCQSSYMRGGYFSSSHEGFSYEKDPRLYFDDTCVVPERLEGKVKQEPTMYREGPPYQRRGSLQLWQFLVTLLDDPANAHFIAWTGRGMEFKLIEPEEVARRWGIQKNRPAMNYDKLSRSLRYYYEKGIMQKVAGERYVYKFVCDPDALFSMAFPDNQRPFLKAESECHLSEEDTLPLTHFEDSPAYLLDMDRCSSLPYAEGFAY
HSF1, sequence (Q00613 whole entry): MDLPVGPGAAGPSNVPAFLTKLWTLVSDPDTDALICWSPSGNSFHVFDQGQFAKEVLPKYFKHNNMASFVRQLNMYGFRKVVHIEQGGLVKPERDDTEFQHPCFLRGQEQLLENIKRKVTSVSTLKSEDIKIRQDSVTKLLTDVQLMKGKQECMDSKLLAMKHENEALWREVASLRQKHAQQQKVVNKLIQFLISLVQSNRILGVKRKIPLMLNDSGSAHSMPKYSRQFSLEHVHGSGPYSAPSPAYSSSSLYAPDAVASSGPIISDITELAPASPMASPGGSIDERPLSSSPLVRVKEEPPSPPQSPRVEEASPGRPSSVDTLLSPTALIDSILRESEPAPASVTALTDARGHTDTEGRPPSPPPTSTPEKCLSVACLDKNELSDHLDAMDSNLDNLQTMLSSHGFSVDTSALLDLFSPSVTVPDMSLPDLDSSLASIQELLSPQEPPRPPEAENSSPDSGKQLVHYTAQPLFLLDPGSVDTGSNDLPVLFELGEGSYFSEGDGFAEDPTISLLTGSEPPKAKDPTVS
ETV6, sequence (P41212 whole entry): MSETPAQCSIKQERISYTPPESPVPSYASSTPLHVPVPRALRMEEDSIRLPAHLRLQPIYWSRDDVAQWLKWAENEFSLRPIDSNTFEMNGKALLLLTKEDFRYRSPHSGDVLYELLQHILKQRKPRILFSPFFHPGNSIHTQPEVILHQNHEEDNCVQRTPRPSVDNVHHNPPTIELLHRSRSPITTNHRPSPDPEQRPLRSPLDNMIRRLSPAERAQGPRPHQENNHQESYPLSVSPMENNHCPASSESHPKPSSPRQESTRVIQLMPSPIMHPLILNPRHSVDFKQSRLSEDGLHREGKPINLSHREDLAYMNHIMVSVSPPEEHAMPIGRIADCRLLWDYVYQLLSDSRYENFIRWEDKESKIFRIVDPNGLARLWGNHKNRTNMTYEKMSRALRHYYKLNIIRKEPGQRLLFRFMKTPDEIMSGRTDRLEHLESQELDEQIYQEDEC
CRX, sequence (O43186 whole entry): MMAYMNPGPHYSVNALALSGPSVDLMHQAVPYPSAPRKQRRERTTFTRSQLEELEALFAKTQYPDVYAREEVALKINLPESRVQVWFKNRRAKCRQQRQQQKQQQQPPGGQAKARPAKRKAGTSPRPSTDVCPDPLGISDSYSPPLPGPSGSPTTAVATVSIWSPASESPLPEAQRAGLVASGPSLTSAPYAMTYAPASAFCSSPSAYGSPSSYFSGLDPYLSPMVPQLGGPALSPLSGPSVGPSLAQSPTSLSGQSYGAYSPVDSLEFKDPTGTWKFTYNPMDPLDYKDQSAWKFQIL

As to TAAAAG, the binding signal was 1.08 fold enrichment (6-mer frequency, TF over GST control) in [1]; 1.19 fold enrichment (6-mer frequency, TF over GST control) in test [2]; 1.43 fold enrichment (6-mer frequency, TF over GST control) in test [3]; 1.14 fold enrichment (6-mer frequency, TF over GST control) in [4]; 1.17 fold enrichment (6-mer frequency, TF over GST control) in test [5]; 1.2 fold enrichment (6-mer frequency, TF over GST control) in test [6]. Further, the binding signal is 1.22 fold enrichment (6-mer frequency, TF over GST control) in test [7]; 1.21 fold enrichment (6-mer frequency, TF over GST control) in test [8]; 1.72 fold enrichment (6-mer frequency, TF over GST control) in [9]; 1.18 fold enrichment (6-mer frequency, TF over GST control) in [10]; 1.2 fold enrichment (6-mer frequency, TF over GST control) in test [11]; 1.1 fold enrichment (6-mer frequency, TF over GST control) in test [12]. The binding signal in test [13] is 1.18 fold enrichment (6-mer frequency, TF over GST control); in test [14] it was 1.08 fold enrichment (6-mer frequency, TF over GST control); in test [15] it was 1.19 fold enrichment (6-mer frequency, TF over GST control); in test [16], 1.16 fold enrichment (6-mer frequency, TF over GST control); in test [17], 1.12 fold enrichment (6-mer frequency, TF over GST control); in [18], 1.23 fold enrichment (6-mer frequency, TF over GST control).
